Rows were chosen to be rich in hits. Some 2.7% of all compounds tested hit in one or more screens of this group.
Neddylation inh: inhibitors of human cullin neddylation | P61081+Q13564 | TR-FRET cullin neddylation, biochemical | calls only at 25 µM | 360,000 tested, 0.58% active; in the data active = inhibition above about 36%
FAS-TE inh: inhibitors of human fatty acid synthase thioesterase domain; P49327; recombinant FAS-TE, OMFH fluorogenic substrate, fluorescence endpoint; inhibition, % at 15 µM; 360,000 tested, 0.67% active;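 active = compounds whose normalised, plate-corrected inhibition of enzyme fluorescence in the single-dose primary screen is 50% or more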;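 also: 0% = DMSO with enzyme and 100% = substrate without enzyme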
proKLK7 act: proKLK7 (human) activation, primary screen. AID 652039. P49862. 370,000 tested, 0.9% active. purified proKLK7, EDANS-DABCYL substrate fluorescence; 100% is mature enzyme control, 0% vehicle. activation, % at 7 µM;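 active = activation above the mean of all tested compounds plus 3 SD, computed per campaign excluding outliers beyond control limits, cut at about 13% in these data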
PfG6PD inh: PfG6PD (Plasmodium falciparum) enzyme inhibition | PfGluPho enzyme, NADPH resazurin-diaphorase fluorescence | inhibition, % at 20 µM | 350,000 tested, 0.78% active;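 active = inhibition reaching at least a set limit at 20 µM in the primary screen, cut at about 59% in these data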;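 also: 0% = DMSO wells with substrate and 100% = DMSO wells lacking glucose-6-phosphate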
FAS-TE inh conf: confirmation of human fatty acid synthase thioesterase inhibitors; shares compounds with FAS-TE inh; recombinant FAS-TE, OMFH fluorogenic substrate, fluorescence; inhibition, % at 15 µM; 2,300 tested, 45% active; AID 624325;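 active = compounds inhibiting the enzyme by at least 50% at 15 µM in any one of the replicates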;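 also: 0% = enzyme with DMSO only and 100% = wells lacking enzyme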
* marks the source's active call; other numbers are inactive results; i = inactive; . = no result shown.

SMILES | Neddylation inh | FAS-TE inh | proKLK7 act | PfG6PD inh | FAS-TE inh conf
COc1ccc(CNc2nc(C)c([N+](=O)[O-])c(C)c2C#N)cc1 | i | 43.2 | -0.1 | -3.8 | .
Cc1cccc(NS(=O)(=O)c2ccc3[nH]c(=O)cc(C(=O)OC(C)C(=O)Nc4ccc([N+](=O)[O-])cc4)c3c2)c1 (stereo not given) | i | 87.4* | -3.5 | 6.3 | 93.0*
O=S(=O)(c1ccc2oc(=S)[nH]c2c1)N1CCCCC1 | i | -0.9 | 0.4 | -21.2 | .
CCOC1=C2[C@@H](CN(S(=O)(=O)c3ccc(C)cc3)[C@H]2c2cccc3ccccc23)[C@H]2C(=O)N(Cc3ccccc3)C(=O)[C@H]2C1 | i | 59.5* | 0.2 | . | 17.3
CS(=O)(=O)c1ccc(Cl)c(NC(=O)C2CCN(S(=O)(=O)c3cccs3)CC2)c1 | i | 12.2 | -0.1 | 2.8 | .
CCCS(=O)(=O)NC(=O)C1(C)CCN(C(=O)c2ccccc2F)C1 (stereo not given) | i | -9.0 | 0.0 | . | .
OC[C@@H]1[C@@H](c2ccccc2)C(c2cccc(Cl)c2)=NN1c1ccccc1 | . | 28.5 | -84.6 | 14.2 | .
COC(=O)c1cc(C(=O)NCc2ccc3c(c2)OCO3)cc([N+](=O)[O-])c1 | i | 58.7* | 0.0 | -13.4 | 70.6*
COc1ccc(S(=O)(=O)N(C)C[C@H]2Oc3c(NC(=O)Nc4ccc(C(F)(F)F)cc4)cccc3C(=O)N([C@H](C)CO)C[C@@H]2C)cc1 | i | 61.4* | . | 35.0 | 45.1
COc1ccc(C2CC(c3ccccc3)=NN2C(=O)COC(=O)c2cccc(S(=O)(=O)N3CCOCC3)c2)cc1 (stereo not given) | i | 69.6* | 0.2 | -9.8 | 13.3
O=C(O)c1cc(Cl)nc2ccccc12 | i | -3.5 | 0.2 | 2.7 | .
C=CC(=O)Nc1cccc(Oc2ccnc(Nc3ccc(N4CCN(C)CC4)cc3)n2)c1 | i | -2.7 | 1.2 | 35.6 | .
Cc1ccc2nc(COC(=O)c3ccc(Cl)nc3)cc(=O)n2c1 | i | -2.5 | 0.9 | 3.5 | .
Cc1noc(C)c1NC(=O)Nc1cccc2c1O[C@H](CN(C)C(=O)NC1CCCCC1)[C@@H](C)CN([C@H](C)CO)C2=O | i | 76.7* | 0.0 | -0.5 | 83.8*
O=C(NCCc1c[nH]c2ccccc12)OCc1cn(Cc2cccc(F)c2)nn1 | . | . | 0.5 | . | .
O=C(C[C@H]1C[C@H](C(=O)N2CCOCC2)[C@@]2(CCC3CCCC3)c3[nH]c4cc(-c5ccco5)ccc4c3CCN2C1=O)NCCc1ccccn1 | . | 64.5* | 9.2 | 33.1 | 71.0*
CC1CCN(C(=O)c2ccc3c(Cl)c4c(nc3c2)CCCC4)CC1 | i | 71.3* | 0.3 | 0.9 | 78.3*
COc1ccc(NS(=O)(=O)c2ccc(O)c(C(=O)OCC(=O)NC(C)C3CC4CCC3C4)c2)cc1 (stereo not given) | i | 5.9 | -0.4 | -9.7 | .
O=C(CSc1nc2cc(Cl)ccc2c(=O)n1Cc1ccco1)Nc1ccc(S(=O)(=O)N2CCOCC2)cc1 | i | 87.6* | -1.2 | -5.1 | 17.9
CCc1nnc(NC(=O)CSc2nc3c(cc2C#N)CCC3)s1 | i | -2.7 | -6.3 | -19.5 | .
Cc1ccc(NC(=O)CCNC(=O)c2ccc([N+](=O)[O-])cc2)cc1C | i | 64.5* | -0.2 | 1.7 | 68.9*
O=C(CN(C(=O)c1ccccc1Cl)C1CCCCC1)Nc1ccc(Cl)c([N+](=O)[O-])c1 | i | 62.5* | 0.3 | 15.5 | 13.6
COC(=O)c1cc(C(=O)Nc2nnc(CC(C)C)s2)cc([N+](=O)[O-])c1 | i | 50.6* | 0.2 | -17.7 | 30.4
COC(=O)c1ccc2nc(-c3ccc(OC)c(OC)c3)c(Cc3ccccc3C(F)(F)F)n2c1 | . | . | 0.2 | . | .
O=c1nc(SCc2c(F)cccc2Cl)nc(-c2ccc(Cl)cc2)[nH]1 | i | 56.7* | -0.1 | -39.7 | 17.5
SMILES | Neddylation inh | FAS-TE inh | proKLK7 act | PfG6PD inh | FAS-TE inh conf
CC(C)C(=O)OCCCN1CCC2(CCC(c3ccccc3)CC2)C1=O (stereo not given) | . | . | -0.1 | . | .
COc1ccc(OC)c(/C=C2\N=C(c3ccccc3)OC2=O)c1 | i | 60.8* | -1.1 | -6.4 | -37.6
COC(=O)C[C@H]1CC[C@@H]2[C@@H](COc3ccc(NS(=O)(=O)c4ccccc4Cl)cc3C(=O)N2C)O1 | . | . | -0.3 | . | .
COC(=O)C1CN(Cc2ccc(OC)cc2)CCS(=O)(=O)N1Cc1cn(Cc2ccccc2)nn1 (stereo not given) | . | . | 1.0 | . | .
O=C(c1nn2c(C(F)(F)F)cc(-c3cccs3)nc2c1Cl)N1CCCc2ccccc21 | i | 68.2* | -0.3 | -1.6 | -3.3
O=C(c1ccc2ccccc2c1)C1CCCN(C(=O)c2cccnc2)C1 (stereo not given) | i | -8.8 | 1.0 | 0.3 | .
COCCCNC(=O)C[C@H]1C[C@H](C(=O)N2CCOCC2)[C@@]2(CCC3CCCC3)c3[nH]c4ccc(Cl)cc4c3CCN2C1=O | i | 86.4* | -0.3 | 14.0 | 33.5
COC(=O)C1=C(C(=O)OC)[C@@H]2N(Cc3ccccc3)c3ccccc3[C@@]23C[C@@H](C(=O)OC)N(C(=O)c2cc(C)oc2C)C3=N1 | i | 59.4* | -0.6 | 7.3 | 15.1

Screens deposited in PubChem BioAssay by several laboratories.
